Reference: the supplement of paper PMC6555819

Tests used:
Experiment in all cases: PBM binding z-score (relative to random genomic background probes); higher = stronger binding; sequences stand for … in GC…GCGATTGACAGCGTAGAATGAAGG
[1] = test system: FXR:RXRa (NR concentration 270 nM, RXRa partner concentration 90 nM)
In short: (§1)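 Binding buffer was PBS pH 7.4 with 2% milk, 0.02% Triton X-100, 1 mM DTT, 0.2 mg/mL BSA and 0.4 mg/ml salmon testes DNA. In it, ligand-free nuclear receptor dimers were incubated 1 h on custom Agilent 4×180K protein-binding microarrays carrying double-stranded probes. Antibodies against each partner (one per run) detected binding, and z-scores were calculated against random background probes after regression normalization of scanned fluorescence.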

[2] = test system: LXRa:RXRa (NR concentration 270 nM, RXRa partner concentration 90 nM)
In short: as §1

[3] = test system: LXRa homodimer (NR concentration 270 nM)
In short: as §1

[4] = test system: LXRb:RXRa (NR concentration 270 nM, RXRa partner concentration 90 nM)
In short: as §1

[5] = test system: LXRb homodimer (NR concentration 270 nM)
In short: as §1

[6] = test system: PPARa:RXRa (NR concentration 270 nM, RXRa partner concentration 90 nM)
In short: as §1

[7] = test system: PPARg:RXRa (NR concentration 180 nM, RXRa partner concentration 90 nM)
In short: as §1

[8] = test system: PPARg:RXRa 270nM:90nM, anti-RXR (NR concentration 270 nM, RXRa partner concentration 90 nM)
In short: as §1

[9] = test system: PPARg:RXRa 30nM:10nM, anti-RXR (NR concentration 30 nM, RXRa partner concentration 10 nM)
In short: as §1

[10] = test system: PPARg:RXRa 90nM:30nM, anti-RXR (NR concentration 90 nM, RXRa partner concentration 30 nM)
In short: as §1

[11] = test system: PPARg:RXRa DBDmut IVT, anti-RXR (DBD mutation: RXRa K156A/R161A, NR concentration 270 nM, RXRa partner concentration 90 nM)
In short: as §1

[12] = test system: PPARg:RXRa IVT, anti-PPARg (NR concentration 270 nM, RXRa partner concentration 90 nM)
In short: as §1

[13] = test system: PPARg DBDmut:RXRa IVT, anti-PPARg (DBD mutation: PPARg1 K132A/R137A, NR concentration 270 nM, RXRa partner concentration 90 nM)
In short: as §1

[14] = test system: PPARg DBDmut IVT, anti-PPARg (DBD mutation: PPARg1 K132A/R137A, NR concentration 270 nM)
In short: as §1

[15] = test system: PPARg homodimer (NR concentration 180 nM)
In short: as §1

[16] = test system: PXR:RXRa (NR concentration 270 nM, RXRa partner concentration 90 nM)
In short: as §1

[17] = test system: PXR homodimer (NR concentration 270 nM)
In short: as §1

[18] = test system: RARa:RXR (NR concentration 270 nM, RXRa partner concentration 90 nM)
In short: as §1

[19] = test system: RARa homodimer (NR concentration 270 nM)
In short: as §1

[20] = test system: RARb:RXRa (NR concentration 270 nM, RXRa partner concentration 90 nM)
In short: as §1

Sequence | PBM binding z-score [1] | PBM binding z-score [2] | PBM binding z-score [3] | PBM binding z-score [4] | PBM binding z-score [5] | PBM binding z-score [6] | PBM binding z-score [7] | PBM binding z-score [8] | PBM binding z-score [9] | PBM binding z-score [10] | PBM binding z-score [11] | PBM binding z-score [12] | PBM binding z-score [13] | PBM binding z-score [14] | PBM binding z-score [15] | PBM binding z-score [16] | PBM binding z-score [17] | PBM binding z-score [18] | PBM binding z-score [19] | PBM binding z-score [20]
TCGAGTAGGTTAGTCGGGGCACTCAGCCAACATA | 0.251 | 0.253 | -0.0703 | 0.402 | -1.06 | 0.681 | 0.103 | 0.749 | 0.995 | 0.753 | 2.29 | 2.16 | -0.475 | -0.114 | 0.481 | 0.0586 | -0.241 | 0.247 | -0.581 | 0.524
ACTCGGAGGACAAAGGTCCGAGCTACGCCAGTGA | -0.0908 | 0.0119 | -0.328 | -0.654 | -0.577 | 0.672 | 1.66 | 2.29 | 0.616 | 2.38 | 0.177 | 0.313 | -0.996 | -0.635 | -0.36 | -0.365 | -0.238 | -0.334 | -0.387 | 1.29
AGAACGAGGGGACGCTGAGTTGATAGCAGAGTAG | -0.308 | -0.353 | -0.679 | -0.522 | -0.449 | -0.232 | 0.607 | 0.0813 | -0.0641 | -0.258 | 1.17 | 0.723 | 0.599 | 0.498 | -0.427 | -0.245 | 0.132 | -0.589 | -0.633 | 0.334
ACTAGCAGGCCAAGTTTGGGACACTCAAACAAAG | -0.139 | -0.665 | -0.588 | -0.515 | -0.807 | -0.478 | 0.0502 | -0.814 | -0.775 | -0.548 | 0.573 | 0.235 | -0.681 | -1.33 | -0.893 | -0.655 | -0.694 | -0.143 | -0.864 | 0.366
AGAATGAGGTTATTACGATCAGGGAATTGCGGTC | 2.01 | 1.7 | 0.373 | 1.49 | 0.0914 | 2.66 | 1.55 | 1.88 | 0.584 | 1.11 | 3.27 | 2.51 | 1.02 | 0.66 | 0.902 | 1.26 | 0.487 | 1.78 | 1.21 | 1.42
CCTAGCAGGCCAATCTGGGTCTCTCAAGGCTTGA | -0.268 | -0.409 | -0.738 | -0.885 | -0.982 | 0.318 | -0.774 | -0.468 | -1.1 | -0.61 | 1.89 | 1.97 | -0.916 | -2.13 | -1.06 | -0.821 | -0.804 | -0.353 | -0.835 | 0.0483
